RmlCD inh 1536 = M. tuberculosis RmlC/RmlD coupled enzyme inhibitors, primary screen, biochemical, compound mixtures, 384-well, from 1536-well plates | dTDP-4-dehydrorhamnose reductase (Mycobacterium tuberculosis (strain ATCC 25618 / H37Rv)) … | RmlC+RmlD coupled enzyme assay, percent inhibition; primary screen in compound mixtures | inhibition, % at 3.6 µM | 160,000 compounds, 0.03% hits | AID 1533, 2009; in the data active = inhibition mostly above about 34%, no sharp cut-off
Target sequence (P9WH09 whole entry, looked up): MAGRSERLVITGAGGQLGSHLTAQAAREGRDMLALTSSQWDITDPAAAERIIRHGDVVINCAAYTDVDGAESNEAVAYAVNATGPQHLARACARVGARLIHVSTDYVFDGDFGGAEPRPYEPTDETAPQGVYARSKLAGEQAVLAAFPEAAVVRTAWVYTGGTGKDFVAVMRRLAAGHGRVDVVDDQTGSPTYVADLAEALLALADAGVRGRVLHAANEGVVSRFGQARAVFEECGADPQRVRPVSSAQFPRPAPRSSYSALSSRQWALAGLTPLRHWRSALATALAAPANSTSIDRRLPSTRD
Target sequence (P9WH11 whole entry, looked up): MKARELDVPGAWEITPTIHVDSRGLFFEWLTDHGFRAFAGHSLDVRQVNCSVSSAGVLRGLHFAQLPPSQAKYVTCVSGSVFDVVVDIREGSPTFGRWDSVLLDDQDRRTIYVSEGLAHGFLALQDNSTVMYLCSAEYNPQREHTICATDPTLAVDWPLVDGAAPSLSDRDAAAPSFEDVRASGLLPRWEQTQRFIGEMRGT
YopH inh = YopH tyrosine phosphatase inhibitors, primary screen, biochemical, fluorescence Ex485/Em525. YopH tyrosine phosphatase [Yersinia enterocolitica]. inhibition, % (no concentration beside the values). 140,000 compounds, 0.16% hits; in the data active = inhibition above about 50%
Of the large screens only hits and unclear results are named; the others gave an inactive call. Only a selection was taken, and hits are over-represented in it overall.

Cc1ccc(NC2=C(NCCO)C(=O)c3ccccc3C2=O)cc1	YopH inh 89
O=C1Cc2ccccc2C(=O)N1Cc1ccccc1	YopH inh 83
CNC(=O)COC(=O)c1cc(-c2ccco2)nc2ccccc12	RmlCD inh 1536 37 (no result: YopH inh)
COc1ccc(/C=N/NC(=O)C(C)n2cnc3ccccc3c2=O)cc1OC (stereo not drawn)	YopH inh 67 (no result: RmlCD inh 1536)
O=C(COC(=O)c1cc(-c2ccco2)nc2ccccc12)NCc1ccccc1	none (no result: RmlCD inh 1536)
Cc1ccn2c(c1)nc(=S)n2C(=O)c1ccco1	none (no result: RmlCD inh 1536)
Cc1ccc(N2C(=O)N(Cc3ccccc3C)c3ccccc3S2(=O)=O)cc1	none
Cc1nc(SCC(=O)N2c3ccccc3Sc3ccccc32)n[nH]1	none (no result: RmlCD inh 1536)
CCn1c(-c2cc(OC)c(OC)c(OC)c2)n[nH]c1=S	YopH inh 96 (no result: RmlCD inh 1536)
COc1ccc(CCNC(=O)CCC2COc3ccccc3O2)cc1OC (stereo not drawn)	none (no result: RmlCD inh 1536)
CCNc1nc(NC(C)C)nc(N(C#N)C(C)C(=O)N(CC)CC)n1 (stereo not drawn)	none (no result: YopH inh)
NC(=S)Nc1ccc(C(F)(F)F)cc1Cl	none (no result: YopH inh)
Cc1noc(C)c1CSc1nc2ccccc2c(=O)n1-c1ccc(Cl)cc1	none
CCN1CCN(CCCOc2ccccc2-c2ccccc2)CC1	none (no result: YopH inh)
COCCOC(=O)C1=C(C)NC2(O)c3ccccc3C(=O)C12O (stereo not drawn)	none (no result: YopH inh)
CC(C)N(C(=O)COc1ccc(Br)cc1Cl)C(C)C	YopH inh 52
C/C(=N/NC(=O)CNC(=O)COc1ccccc1)c1ccco1	none (no result: RmlCD inh 1536)
O=c1[nH]c(/C=C/c2ccc(Br)cc2)nc2c1cnn2-c1ccccc1	none (no result: YopH inh)
CC(=O)Nc1ccc(NC2=C(Cl)C(=O)c3ccccc3C2=O)cc1	none (no result: YopH inh)
COc1ccc(/C=N/NC(=O)CCn2cnc(-c3ccccc3)c2-c2ccccc2)cc1OC	none
CCN1CCN(CCCOc2ccc(-c3ccccc3)cc2)CC1	YopH inh 55
CCOc1ccccc1C1C(C#N)=C(N)Nc2onc(-c3ccccc3)c21 (stereo not drawn)	YopH inh 65 (no result: RmlCD inh 1536)
CCOc1ccccc1N1CSC2=C(C#N)C(c3c(OC)ccc4ccccc34)CC(=O)N2C1 (stereo not drawn)	YopH inh 90 (no result: RmlCD inh 1536)
O=C(/C=C/c1ccc([N+](=O)[O-])cc1)OCC(=O)N1c2ccccc2Sc2ccccc21	YopH inh 53
CC1=C(C)C(=O)C(CCCCC#CCCCC#CCO)=C(C)C1=O	YopH inh 65 (no result: RmlCD inh 1536)
CCOCCCn1c(C)nc2c(c1=O)c1nc3ccccc3nc1n2CCC1=CCCCC1	none
Cc1onc(-c2ccccc2Cl)c1C(=O)N1CCOC12CCCCC2	none (no result: YopH inh)
O=[N+]([O-])c1ccc(Cl)c(/C=N/n2c(-c3ccncc3)n[nH]c2=S)c1	none (no result: YopH inh)
CN1C(=O)C(Cc2c[nH]c3ccccc23)C(=O)N(C)C1=O	none (no result: RmlCD inh 1536)
Cc1nc2c(c(=O)n1CCC1=CCCCC1)c1nc3ccccc3nc1n2/N=C/c1ccccc1	RmlCD inh 1536 34
C=CCn1c(-c2cc(OC)c(OC)c(OC)c2)n[nH]c1=S	none
COc1ccc(C(=O)c2no[n+]([O-])c2C(=O)c2ccc(OC)cc2)cc1	none

Assay outcomes from PubChem BioAssay.
